Measurements published in PubChem BioAssay (NCATS).
Records with an inconclusive call do not appear. The source made the active and inactive calls. The call rests on the fitted dose curve; in most records, active means well fitted curve in the direction sought with a large enough effect; inconclusive means small, poorly fitted or top-dose-only effect, or another doubt; inactive means no such curve, though single readings can be large; an effect the other way counts as inactive or inconclusive.

How the values were obtained:
[1] = Quantitative High-Throughput drug screen in 47 multiple myeloma cell lines against the NCATS MIPE library collection: Karpas417_ECACC cell viability assay (AID 1918961); details: Karpas417 myeloma viability, CellTiter-Glo ATP luminescence, 48 h; viability (% of DMSO): at 45.8 µM (top of the series)
Method in brief: (§1)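 Approved and investigational drugs from MIPE 4.0 were added by pin tool to 500 cells per well. After 48 hours at 37C, ATP-based CellTiter-Glo luminescence indicated remaining viability.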

[2] = Quantitative High-Throughput drug screen in 47 multiple myeloma cell lines against the NCATS MIPE library collection: KHM11_PLB cell viability assay (AID 1918962); further: nearly all actives have a fitted effect of over 35% in size
Method in brief: (§2)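 Viability readout: CellTiter-Glo luminescence following 5 min room-temperature incubation with reagent. Prior exposure: 48 h, 37C, humidified 5% CO2, 500 cells per well.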

[3] = Quantitative High-Throughput drug screen in 47 multiple myeloma cell lines against the NCATS MIPE library collection: JIM3_ECACC cell viability assay (AID 1918963; further: nearly all actives have a fitted effect of over 35% in size)
Method in brief: as §2

[4] = Quantitative High-Throughput drug screen in 47 multiple myeloma cell lines against the NCATS MIPE library collection: JIM1_ECACC cell viability assay (AID 1918964)
Method in brief: (§3)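 qHTS of the MIPE 4.0 collection: 500 myeloma cells/well, 48 h drug exposure at 37C in 5% CO2, then CellTiter-Glo for 5 min at room temperature before luminescence reading.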

[5] = Quantitative High-Throughput drug screen in 47 multiple myeloma cell lines against the NCATS MIPE library collection: INA6_PLB cell viability assay (AID 1918965; further: nearly all actives have a fitted effect of over 55% in size)
Method in brief: as §1

[6] = Quantitative High-Throughput drug screen in 47 multiple myeloma cell lines against the NCATS MIPE library collection: JJN3_DSMZ cell viability assay (AID 1918966; further: nearly all actives have a fitted effect of over 50% in size)
Method in brief: as §3

[7] = Quantitative High-Throughput drug screen in 47 multiple myeloma cell lines against the NCATS MIPE library collection: H1112_PLB cell viability assay (AID 1918967; further: nearly all actives have a fitted effect of over 30% in size)
Method in brief: as §3

[8] = Quantitative High-Throughput drug screen in 47 multiple myeloma cell lines against the NCATS MIPE library collection: KMS27_JCRB cell viability assay (AID 1918970); further: nearly all actives have a fitted effect of over 30% in size
Method in brief: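 Viability inhibition screen, 48 h compound exposure, luminescent ATP read-out.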

[9] = Quantitative High-Throughput drug screen in 47 multiple myeloma cell lines against the NCATS MIPE library collection: Karpas25_ECACC cell viability assay (AID 1918968; further: nearly all actives have a fitted effect of over 35% in size)
Method in brief: as §3

[10] = Quantitative High-Throughput drug screen in 47 multiple myeloma cell lines against the NCATS MIPE library collection: KMS12BM_JCRB cell viability assay (AID 1918971); further: nearly all actives have a fitted effect of over 35% in size
Method in brief: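 Steps: seed 500 cells per well; pin-transfer MIPE 4.0 library; incubate 48 h at 37C, 5% CO2, humidified; add CellTiter-Glo, 5 min room temperature; read luminescence.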
Potency means the concentration at half of the fitted maximal effect.

Compound	Potency [1]	Potency [2]	Potency [3]	Potency [4]	Potency [5]	Potency [6]	Potency [7]	Potency [8]	Potency [9]	Potency [10]
C=CC(=O)Nc1cc2c(Nc3ccc(F)c(Cl)c3)ncnc2cc1C#CC(C)(C)N1CCN(C)CC1	0.59 µM (active)	2.09 µM (active)	1.66 µM (active)	1.05 µM (active)	0.418 µM (active)	5.26 µM (active)	1.87 µM (active)	0.833 µM (active)	–	–
Clc1ccc2ncc(-c3cccc(NC4CNC4)n3)n2c1	inactive	8.33 µM (active)	14.8 µM (active)	–	5.9 µM (active)	16.6 µM (active)	11.8 µM (active)	inactive	26.4 µM (active)	23.5 µM (active)
CC(C)(C)c1cnc(CSc2cnc(NC(=O)C3CCNCC3)s2)o1	0.132 µM (active)	0.0743 µM (active)	0.235 µM (active)	0.0743 µM (active)	0.235 µM (active)	0.0833 µM (active)	0.469 µM (active)	0.209 µM (active)	0.209 µM (active)	0.132 µM (active)
C[C@H]1C[C@@H]2[C@@H]([C@@H](O)C[C@@]3(C)[C@H]2CC[C@]3(O)C(=O)CO)[C@@]2(C)C=CC(=O)C=C12	0.132 µM (active)	inactive	inactive	inactive	–	inactive	–	–	–	inactive
C[C@@H](Oc1cc(-c2cnn(C3CCNCC3)c2)cnc1N)c1c(Cl)ccc(F)c1Cl	2.64 µM (active)	3.72 µM (active)	8.33 µM (active)	–	4.69 µM (active)	–	11.8 µM (active)	26.4 µM (active)	–	–
COc1cc(-c2nn(C3CCC(N4CCN(C(C)=O)CC4)CC3)c3ncnc(N)c23)ccc1NC(=O)c1cc2ccccc2n1C (configuration not stated)	inactive	–	2.35 µM (active)	0.235 µM (active)	2.96 µM (active)	–	0.0833 µM (active)	–	–	10.5 µM (active)
CNc1nccc(-c2cccnc2Oc2cc(C(=O)Nc3cccc(C(F)(F)F)c3)ccc2C)n1	–	1.05 µM (active)	18.7 µM (active)	8.33 µM (active)	4.18 µM (active)	18.7 µM (active)	14.8 µM (active)	–	–	–
CC1(C)O[C@@H]2C[C@@H]3[C@H]4C[C@@H](F)C5=CC(=O)C=C[C@]5(C)[C@@]4(F)[C@@H](O)C[C@]3(C)[C@]2(C(=O)CO)O1	inactive	inactive	–	–	inactive	inactive	inactive	–	0.0074 µM (active)	inactive
O=C(C=Cc1cccnc1)NCCCCC1CCN(C(=O)c2ccccc2)CC1	13.2 µM (active)	0.0235 µM (active)	–	–	0.001 µM (active)	0.0209 µM (active)	0.0132 µM (active)	0.0132 µM (active)	0.0059 µM (active)	0.0209 µM (active)
COc1ccc(F)c(F)c1C(=O)c1cnc(NC2CCN(S(C)(=O)=O)CC2)nc1N	0.743 µM (active)	1.87 µM (active)	–	–	1.32 µM (active)	1.32 µM (active)	1.87 µM (active)	–	1.18 µM (active)	1.18 µM (active)
Cc1nc2ccc(CN(C)c3ccc(C(=O)N[C@@H](CCC(=O)O)C(=O)O)s3)cc2c(=O)[nH]1	inactive	–	0.0935 µM (active)	–	0.0418 µM (active)	–	inactive	0.264 µM (active)	inactive	–
CCc1c2c(nc3ccc(O)cc13)-c1cc3c(c(=O)n1C2)COC(=O)[C@]3(O)CC	0.332 µM (active)	0.166 µM (active)	–	–	0.001 µM (active)	0.332 µM (active)	0.0469 µM (active)	–	–	–
CC=CC1=C(C(=O)O)N2C(=O)[C@H](NC(=O)[C@H](N)c3ccc(O)cc3)[C@@H]2SC1	inactive	–	–	–	–	inactive	–	–	–	inactive
CC(C)c1noc(N2CCC(COc3ccc(-c4ccc(S(C)(=O)=O)cc4)nc3)CC2)n1	inactive	–	–	–	1.87 µM (active)	–	inactive	–	1.48 µM (active)	–
CC(C)c1cnn2c(NCc3ccccc3)cc(N[C@@H](CO)[C@H](O)CO)nc12	0.0833 µM (active)	0.148 µM (active)	–	–	0.166 µM (active)	0.132 µM (active)	0.296 µM (active)	0.209 µM (active)	0.235 µM (active)	0.332 µM (active)
COC(=O)C[C@](O)(CCCC(C)(C)O)C(=O)O[C@@H]1C(OC)=C[C@]23CCCN2CCc2cc4c(cc2[C@H]13)OCO4	inactive	inactive	–	inactive	–	–	inactive	inactive	–	inactive
CC(C)=CCCC(C)=CCCC(C)=CCSc1ccccc1C(=O)O	0.235 µM (active)	1.18 µM (active)	–	–	18.7 µM (active)	1.18 µM (active)	–	–	2.35 µM (active)	–
Cc1c(C)n(Cc2ccc(-c3ccccc3C(=O)O)cc2)c2ccc(C(=O)N[C@@H](C)c3ccc([N+](=O)[O-])cc3)cc12	0.0187 µM (active)	–	13.2 µM (active)	–	18.7 µM (active)	–	18.7 µM (active)	0.0833 µM (active)	5.26 µM (active)	–
CC(C)(C)c1cc(C(C)(C)C)c(NC(=O)c2c[nH]c3ccccc3c2=O)cc1O	inactive	inactive	inactive	–	inactive	–	inactive	–	inactive	–
